{"source": "PubChem BioAssay (NCI)", "note": "The panel holds about 83,000 compounds, 20% with a hit somewhere; the sample as a whole holds those more often.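 The test compound was applied at a single concentration to cells in 96-well plates for 48 hours, and percent growth was recorded.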 Activity calls are given as the source filed them. Rule for the calls: active = growth percent below 10; inactive = the rest.", "data": [{"test_system": "SN12C renal", "assay": "NCI-60 one-dose screen, 48 h (100 = growth as untreated, 0 = no growth, -100 = all killed)", "settings": "10 µM unless noted", "values": [{"molecule": "O=C1Nc2ccccc2/C1=N/N=C/c1c[nH]c2ccccc12", "growth": "73.8% (inactive)"}, {"molecule": "Cc1nc2ccc(C(=O)NCc3cc(C(=O)O)c(C)o3)cc2nc1C", "growth": "96.5% (inactive)"}, {"molecule": "Cc1ccc(S(=O)(=O)NN/C(N)=N\\S(=O)(=O)c2cc(C)c(Cl)cc2SCc2ccccc2)cc1", "growth": "101% (inactive)"}, {"molecule": "COc1ccc(-c2nnc(SCC(=O)NC3=NN=C(c4ccccc4)CS3)o2)cc1", "growth": "99.8% (inactive)"}, {"molecule": "Cn1ncc2c(Nc3ccc(Br)cc3)nc(Nc3ccc(Br)cc3)nc21", "growth": "47.1% (inactive)"}, {"molecule": "Cc1cn(C2CCCCC2)c(=O)[nH]c1=O", "growth": "108% (inactive)"}, {"molecule": "Cl.Fc1c[c-]c(-c2ccccn2)c(F)c1.[Pt].c1ccc(P(c2ccccc2)C([PH+](c2ccccc2)c2ccccc2)[PH+](c2ccccc2)c2ccccc2)cc1", "growth": "11.2% (inactive)"}, {"molecule": "N=C(N)c1ccc(-c2ccc(-c3ccc(Cl)c(Cl)c3)o2)cc1", "growth": "-81% (active)"}, {"molecule": "Cc1cc(=O)c2cc3nc(-c4cccnc4)oc3c(Br)c2o1", "growth": "110% (inactive)"}, {"molecule": "C=C1C(=O)O[C@H]2[C@H]1CC/C(COC(=O)/C=C/C(=O)NCc1ccc(Cn3c(=O)sn(-c4ccccc4)c3=O)cc1)=C\\CC[C@@]1(C)O[C@@H]21", "growth": "-43.7% (active)"}, {"molecule": "Cc1ccc(/C=C(\\C#N)n2nnc3cc(Cl)c(Cl)cc32)cc1", "growth": "19.5% (inactive)"}, {"molecule": "N=C(N)c1ccc(-c2ccc(-c3ccc(Cl)c(Cl)c3)o2)nc1", "growth": "-72.8% (active)"}, {"molecule": "COc1ccccc1C(=O)NC(=S)Nc1ccc(-c2nc3ccccc3[nH]2)cc1", "growth": "46% (inactive)"}, {"molecule": "COC(=O)c1ccc2oc(NC(=O)c3ccc(N4CCOCC4)c([N+](=O)[O-])c3)nc2c1", "growth": "87.3% (inactive)"}, {"molecule": "COC(=O)c1ccc(CSc2nnc(-c3ccncc3)o2)cc1", "growth": "96.2% (inactive)"}, {"molecule": "N#C/C(=C\\c1ccc2c(c1)OCO2)n1nnc2ccccc21", "growth": "14.1% (inactive)"}, {"molecule": "O=C(NC(=S)Nc1ccc(-c2nc3ccccc3[nH]2)cc1)c1ccc2ccccc2c1", "growth": "15.9% (inactive)"}, {"molecule": "COc1cc2c(c(OC)c1OC)C(=O)/C(=C/c1cc(C)c(O)c(C)c1)S2", "growth": "45.6% (inactive)"}, {"molecule": "COc1ccc(-c2cc(-c3ccc(Nc4nc(Nc5ccccc5)nc(Nc5ccc(Cl)cc5)n4)cc3)nc(N)c2C#N)cc1", "growth": "25.7% (inactive)"}, {"molecule": "Cc1c(Cl)cccc1NS(=O)(=O)c1ccccc1", "growth": "103% (inactive)"}, {"molecule": "CCn1c(Sc2nnc(NC(C)=O)s2)nc2c1c(=O)n(C)c(=O)n2C", "growth": "94% (inactive)"}, {"molecule": "NS(=O)(=O)c1cn(-c2ncnc3nc[nH]c23)ccc1=O", "growth": "92.4% (inactive)"}, {"molecule": "CN1C(=O)CCC(N2C(=O)c3cccc(NCCOCCOCCNC(=O)c4cc5c(o4)C(=O)c4ccccc4C5=O)c3C2=O)C1=O", "note": "(centres undefined)", "growth": "-86.2% (active)"}, {"molecule": "COc1ccc(Nc2ncc(Br)c(NCCCNC(=O)C3CCC3)n2)cc1", "growth": "27.8% (inactive)"}, {"molecule": "COc1ccccc1NC(=O)Nc1ccc(-c2nc3ccccc3o2)cc1", "growth": "98.7% (inactive)"}, {"molecule": "N#C/C=C(\\c1ccc([N+](=O)[O-])cc1)n1nnc2cc(Cl)c(Cl)cc21", "growth": "-20.1% (active)"}, {"molecule": "O=C(c1ccccc1)c1ccc(N2C(=O)C3C4c5ccccc5C(/C=C/C(=O)c5ccccn5)(c5ccccc54)C3C2=O)cc1", "note": "(centres undefined)", "growth": "11.3% (inactive)"}, {"molecule": "Cc1cc(-c2ccc(N(C)C)cc2)c2sc(=O)[nH]c2n1", "growth": "76.7% (inactive)"}, {"molecule": "N#Cc1c(NC(=O)c2ccccc2I)sc2c1CCCC2", "growth": "53.5% (inactive)"}, {"molecule": "C[C@@H]1CC[C@@H]2[C@@H]1[C@H](OC(=O)/C=C/c1ccccc1)[C@]1(CCCOCCOCCOCCOC(=O)CCCC[C@@H]3SC[C@@H]4NC(=O)N[C@@H]43)C[C@@H](OC(=O)CO)[C@@]2(C)O1", "growth": "106% (inactive)"}, {"molecule": "CCn1c(Sc2nnc(NC(=O)CCN3CCCC3)s2)nc2c1c(=O)n(C)c(=O)n2C", "growth": "96.8% (inactive)"}, {"molecule": "Cl.Fc1c[c-]c(-c2ccccn2)c(F)c1.[Pt].c1ccc([PH+](C[PH+](c2ccccc2)c2ccccc2)c2ccccc2)cc1", "growth": "-70.3% (active)"}, {"molecule": "CCCCCCCC/C=C/CCCCCCCC1=NCC[N+]1(CCO)CCO", "growth": "76% (inactive)"}, {"molecule": "CCOC(=O)N1CCc2c(sc3c2C(=O)N[C@H](c2ccc(OC)cc2)N3)C1", "growth": "85.4% (inactive)"}, {"molecule": "CCOc1ccc(-c2nc3ccc(-c4nc5ccc(N6CCN(C)CC6)cc5[nH]4)cc3[nH]2)cc1OCC", "growth": "20.8% (inactive)"}, {"molecule": "O=C(NCCN1CCC(O)CC1)c1cc2c(o1)C(=O)c1ccccc1C2=O", "growth": "-88.1% (active)"}, {"molecule": "Cl.Fc1c[c-]c(-c2ccccn2)c(F)c1.[Pt].c1ccc([PH+](c2ccccc2)c2ccccc2[PH+](c2ccccc2)c2ccccc2)cc1", "growth": "-81.3% (active)"}, {"molecule": "O=C(NCCOCCOCCOCCNC(=O)c1cc2c(o1)C(=O)c1ccccc1C2=O)NC12CC3CC(CC(C3)C1)C2", "growth": "-68.2% (active)"}, {"molecule": "COc1ccc(/C=C(\\C#N)n2nnc3ccccc32)cc1", "growth": "18.9% (inactive)"}]}]}
